The supplement of paper PMC12282887
± gives the standard deviation of the averaged measurements.

Assays:
Test in all cases: promoter activity interaction Z-score (Lux/OD deviation from empty-vector control); higher = stronger promoter induction by the compound
[1] = system: E. coli BW25113 acrABp lux reporter
How it was run: (§1)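 Wild-type E. coli BW25113 and three single-gene deletion strains, each carrying a low-copy luxCDABE promoter reporter, were grown at 37°C in 40 µl LB Lennox per well of a 384-well plate. Every compound was applied at four 1:2 dilutions in biological duplicates, and OD600 and luminescence were read every 30 min for 12 h. Integration covered 0–8 h for wild type and 1–9 h for deletion strains, and wells under 10% of the median growth value were removed. Scores are Z-transformed residuals of growth-normalised luminescence fitted against a control.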

[2] = system: E. coli BW25113 marRABp lux reporter
How it was run: as §1

[3] = system: E. coli BW25113 micFp lux reporter
How it was run: as §1

[4] = system: E. coli BW25113 ompFp lux reporter
How it was run: as §1

[5] = system: E. coli BW25113 robp lux reporter
How it was run: as §1

[6] = system: E. coli BW25113 soxSp lux reporter
How it was run: as §1

[7] = system: E. coli BW25113 tolCp lux reporter
How it was run: as §1

[8] = 8.6 µg/ml, genetic background: wild type
[9] = 8.6 µg/ml, genetic background: ΔmarA
[10] = 8.6 µg/ml, genetic background: Δrob
[11] = 8.6 µg/ml, genetic background: ΔsoxS
[12] = 17.1 µg/ml, genetic background: wild type
[13] = 17.1 µg/ml, genetic background: ΔmarA
[14] = 17.1 µg/ml, genetic background: Δrob
[15] = 17.1 µg/ml, genetic background: ΔsoxS
[16] = 34.3 µg/ml, genetic background: wild type
[17] = 34.3 µg/ml, genetic background: ΔmarA
[18] = 34.3 µg/ml, genetic background: Δrob
[19] = 34.3 µg/ml, genetic background: ΔsoxS
[20] = 68.6 µg/ml, genetic background: wild type
[21] = 68.6 µg/ml, genetic background: ΔmarA
[22] = 68.6 µg/ml, genetic background: Δrob
[23] = 68.6 µg/ml, genetic background: ΔsoxS

## Nc1ccc(C(=O)O)cc1 [4-Aminobenzoic acid]
[1]; [8]
  promoter activity interaction Z-score: -0.327 ± 0.11
[1]; [9]
  promoter activity interaction Z-score: -0.528 ± 0.3
[1]; [10]
  promoter activity interaction Z-score: 0.0646 ± 0.18
[1]; [11]
  promoter activity interaction Z-score: 0.357 ± 0.28
[1]; [12]
  promoter activity interaction Z-score: 0.051 ± 0.24
[1]; [13]
  promoter activity interaction Z-score: -0.48 ± 0.058
[1]; [14]
  promoter activity interaction Z-score: 0.185 ± 0.16
[1]; [15]
  promoter activity interaction Z-score: 0.299 ± 0.26
[1]; [16]
  promoter activity interaction Z-score: -0.112 ± 0.046
[1]; [17]
  promoter activity interaction Z-score: -0.447 ± 1.1
[1]; [18]
  promoter activity interaction Z-score: -0.379 ± 0.054
[1]; [19]
  promoter activity interaction Z-score: 0.511 ± 1.2
[1]; [20]
  promoter activity interaction Z-score: 0.119 ± 0.39
[1]; [21]
  promoter activity interaction Z-score: 1.54 ± 0.67
[1]; [22]
  promoter activity interaction Z-score: 1.31 ± 0.45
[1]; [23]
  promoter activity interaction Z-score: 1.66 ± 1.3
[2]; [8]
  promoter activity interaction Z-score: 0.0884 ± 0.35
[2]; [9]
  promoter activity interaction Z-score: 0.463 ± 0.36
[2]; [10]
  promoter activity interaction Z-score: 0.185 ± 0.28
[2]; [11]
  promoter activity interaction Z-score: 0.0813 ± 0.12
[2]; [12]
  promoter activity interaction Z-score: 0.277 ± 0.097
[2]; [13]
  promoter activity interaction Z-score: 0.444 ± 0.14
[2]; [14]
  promoter activity interaction Z-score: 0.444 ± 0.27
[2]; [15]
  promoter activity interaction Z-score: -0.00694 ± 0.024
[2]; [16]
  promoter activity interaction Z-score: 0.29 ± 0.32
[2]; [17]
  promoter activity interaction Z-score: -0.226 ± 0.0094
[2]; [18]
  promoter activity interaction Z-score: -0.189 ± 0.33
[2]; [19]
  promoter activity interaction Z-score: 0.117 ± 0.0092
[2]; [20]
  promoter activity interaction Z-score: 0.174 ± 0.024
[2]; [21]
  promoter activity interaction Z-score: 1.1 ± 0.03
[2]; [22]
  promoter activity interaction Z-score: 0.919 ± 0.45
[2]; [23]
  promoter activity interaction Z-score: 0.753 ± 0.38
[3]; [8]
  promoter activity interaction Z-score: 0.00335 ± 0.11
[3]; [9]
  promoter activity interaction Z-score: 0.0686 ± 0.11
[3]; [10]
  promoter activity interaction Z-score: 0.0394 ± 0.14
[3]; [11]
  promoter activity interaction Z-score: 0.675 ± 0.52
[3]; [12]
  promoter activity interaction Z-score: 0.408 ± 0.1
[3]; [13]
  promoter activity interaction Z-score: 0.209 ± 0.16
[3]; [14]
  promoter activity interaction Z-score: 0.289 ± 0.15
[3]; [15]
  promoter activity interaction Z-score: 0.578 ± 0.075
[3]; [16]
  promoter activity interaction Z-score: 0.901 ± 0.57
[3]; [17]
  promoter activity interaction Z-score: 0.213 ± 0.23
[3]; [18]
  promoter activity interaction Z-score: 0.391 ± 0.17
[3]; [19]
  promoter activity interaction Z-score: 1.38 ± 0.55
[3]; [20]
  promoter activity interaction Z-score: 1.16 ± 0.52
[3]; [21]
  promoter activity interaction Z-score: 0.44 ± 0.26
[3]; [22]
  promoter activity interaction Z-score: 1.42 ± 0.091
[3]; [23]
  promoter activity interaction Z-score: 1.7 ± 0.14
[4]; [8]
  promoter activity interaction Z-score: -0.317 ± 0.4
[4]; [9]
  promoter activity interaction Z-score: 0.283 ± 0.085
[4]; [10]
  promoter activity interaction Z-score: 0.0614 ± 0.37
[4]; [11]
  promoter activity interaction Z-score: 0.333 ± 0.36
[4]; [12]
  promoter activity interaction Z-score: 0.0303 ± 0.3
[4]; [13]
  promoter activity interaction Z-score: 0.284 ± 0.18
[4]; [14]
  promoter activity interaction Z-score: 0.709 ± 0.41
[4]; [15]
  promoter activity interaction Z-score: 0.198 ± 0.39
[4]; [16]
  promoter activity interaction Z-score: -0.722 ± 0.31
[4]; [17]
  promoter activity interaction Z-score: -0.0385 ± 0.32
[4]; [18]
  promoter activity interaction Z-score: -1.06 ± 0.97
[4]; [19]
  promoter activity interaction Z-score: 0.199 ± 1.1
[4]; [20]
  promoter activity interaction Z-score: -0.481 ± 0.17
[4]; [21]
  promoter activity interaction Z-score: 1.24 ± 0.08
[4]; [22]
  promoter activity interaction Z-score: 1.09 ± 0.2
[4]; [23]
  promoter activity interaction Z-score: 0.488 ± 0.83
[5]; [8]
  promoter activity interaction Z-score: 0.134 ± 0.3
[5]; [9]
  promoter activity interaction Z-score: 0.171 ± 0.2
[5]; [10]
  promoter activity interaction Z-score: 0.341 ± 0.11
[5]; [11]
  promoter activity interaction Z-score: 0.571 ± 0.73
[5]; [12]
  promoter activity interaction Z-score: 0.745 ± 0.54
[5]; [13]
  promoter activity interaction Z-score: 1.04 ± 0.39
[5]; [14]
  promoter activity interaction Z-score: 0.56 ± 0.27
[5]; [15]
  promoter activity interaction Z-score: 0.303 ± 0.42
[5]; [16]
  promoter activity interaction Z-score: 0.118 ± 0.27
[5]; [17]
  promoter activity interaction Z-score: 0.355 ± 0.34
[5]; [18]
  promoter activity interaction Z-score: -0.251 ± 0.88
[5]; [19]
  promoter activity interaction Z-score: -0.337 ± 0.84
[5]; [20]
  promoter activity interaction Z-score: 0.598 ± 0.44
[5]; [21]
  promoter activity interaction Z-score: 1.92 ± 1.2
[5]; [22]
  promoter activity interaction Z-score: 2.53 ± 2.5
[5]; [23]
  promoter activity interaction Z-score: 2.68 ± 1.7
[6]; [8]
  promoter activity interaction Z-score: 0.154 ± 0.019
[6]; [9]
  promoter activity interaction Z-score: 0.4615 ± 0.00081
[6]; [10]
  promoter activity interaction Z-score: 0.443 ± 0.19
[6]; [11]
  promoter activity interaction Z-score: 0.4 ± 0.53
[6]; [12]
  promoter activity interaction Z-score: 0.18 ± 0.23
[6]; [13]
  promoter activity interaction Z-score: 0.618 ± 0.11
[6]; [14]
  promoter activity interaction Z-score: 0.555 ± 0.098
[6]; [15]
  promoter activity interaction Z-score: 0.287 ± 0.083
[6]; [16]
  promoter activity interaction Z-score: 0.259 ± 0.017
[6]; [17]
  promoter activity interaction Z-score: 0.436 ± 0.14
[6]; [18]
  promoter activity interaction Z-score: 0.48 ± 0.11
[6]; [19]
  promoter activity interaction Z-score: 0.363 ± 0.93
[6]; [20]
  promoter activity interaction Z-score: -0.597 ± 0.028
[6]; [21]
  promoter activity interaction Z-score: 0.693 ± 0.26
[6]; [22]
  promoter activity interaction Z-score: 0.532 ± 0.4
[6]; [23]
  promoter activity interaction Z-score: -0.372 ± 0.24
[7]; [8]
  promoter activity interaction Z-score: -0.592 ± 1.1
[7]; [9]
  promoter activity interaction Z-score: 0.924 ± 0.68
[7]; [10]
  promoter activity interaction Z-score: -0.26 ± 0.81
[7]; [11]
  promoter activity interaction Z-score: 0.91 ± 0.25
[7]; [12]
  promoter activity interaction Z-score: -0.356 ± 1
[7]; [13]
  promoter activity interaction Z-score: 0.371 ± 2.1
[7]; [14]
  promoter activity interaction Z-score: 0.781 ± 1.4
[7]; [15]
  promoter activity interaction Z-score: -0.463 ± 0.096
[7]; [16]
  promoter activity interaction Z-score: 0.348 ± 0.41
[7]; [17]
  promoter activity interaction Z-score: 0.458 ± 1.9
[7]; [18]
  promoter activity interaction Z-score: 0.119 ± 0.56
[7]; [19]
  promoter activity interaction Z-score: 1.86 ± 0.96
[7]; [20]
  promoter activity interaction Z-score: 0.28 ± 0.49
[7]; [21]
  promoter activity interaction Z-score: 2.27 ± 0.56
[7]; [22]
  promoter activity interaction Z-score: 0.498 ± 0.67
[7]; [23]
  promoter activity interaction Z-score: 1.22 ± 0.073
